Unmarked numbers belong to inactive results.

The subject of the assay is Vero E6 infected with SARS-CoV-2. The experiment in a line: inhibition of SARS-CoV-2 cytopathic effect; higher = more antiviral protection, active = above 15. The settings on record: 100 nM; 48 h. Background: Damage to the host cells serves as the signal in cytopathic effect assays.
`O=C1NC(=O)C(c2ccccc2)(c2ccccc2)N1` [phenytoin]: the “inhibition of SARS-CoV-2 cytopathic effect” value (“inhibition” for short) was -0.76%. To `CC(=O)Nc1ncc([N+](=O)[O-])s1` [nithiamide] belongs -13.5%; to `C[C@H](N)Cc1cccc(O)c1` [gepefrine], 1.51%; to `Fc1ccc(C(c2ccc(F)cc2)N2CCN(C/C=C/c3ccccc3)CC2)cc1` [flunarizine], -1.97%.

Take `O=c1cc(-c2ccc(O)cc2)oc2cc(O)cc(O)c12` [apigenin]: the “inhibition” value is -1.73%. For `CCCCCCCCCCCCCCCCCC(=O)OCC(O)CO` (stereo not given) [monostearin], the “inhibition” value was 0.45%. Regarding `C[C@]12CC[C@H]3[C@@H](CC[C@]4(O)C[C@@H](O)CC[C@]34C=O)[C@@]1(O)CC[C@@H]2C1=CC(=O)OC1` [K-strophanthidin], the “inhibition” value is -5.59%. To `Nc1nc2c(ccc3ccccc32)s1` belongs -1.85%; to `CCCCOc1ccc(OCCCN2CCOCC2)cc1` [pramoxine], -1.18%. To `CC1CC(OC(=O)C(O)c2ccccc2)CC(C)(C)C1` (stereo not given) [cyclandelate] belongs -0.37%; to `Cc1c[nH]c2ncnc(N3CCC(CN)(C(=O)Nc4cccc(OC(=O)N(C)C)c4)CC3)c12`, 4.07%; to `CCCCCCCCNC(=O)/C(C#N)=C/c1cn(CCCN(C)C)c2ccccc12` [dynole-34-2], 2.72%.

With `C=C1/C(=C\C=C2/CCC[C@]3(C)[C@@H]([C@H](C)OCCC(C)(C)O)CC[C@@H]23)C[C@@H](O)C[C@@H]1O` [maxacalcitol], the “inhibition” value was -1.77%. As for `COc1ccc(-c2oc3cc(OC)ccc3c2C(=O)c2ccc(C#N)cc2)cc1`, the “inhibition” value was -3.03%. In the case of `CC1(C)CCC2=C(O1)c1ccccc1C(=O)C2=O` [beta-lapachone] it was -2.74%. For the compound `CCCCCCCCCCCCCCCCO` [1-hexadecanol], the “inhibition” value was -0.66%. In the case of `CC(=O)OC[C@H]1O[C@@](COC(C)=O)(O[C@H]2O[C@H](COC(C)=O)[C@@H](OC(C)=O)[C@H](OC(C)=O)[C@H]2OC(C)=O)[C@@H](OC(C)=O)[C@@H]1OC(C)=O` [sucrose-octaacetate] it was -1.24%; in that of `CCC(=O)OCN1C(=O)C=CC1=O`, 0.41%. To `N=C(N)NC(=O)c1cnccn1` [pyrazinoylguanidine] belongs -2.28%; to `C[C@@H](O)[C@H]1C(=O)N2C(C(=O)O)=C(SCCNC=N)C[C@H]12` [imipenem], 9.32%; to `COc1ccc(-n2c(SCCCN3C(=O)c4cccc5cccc(c45)C3=O)nnc2-c2ccncc2)cc1`, -0.79%. In the case of `Cc1nn(C)c2c1C(c1ccc(C(F)(F)F)cc1)C(C#N)=C(N)O2` (stereo not given), the “inhibition” value was -1.6%. In the case of `COc1cc(NC(=O)Nc2cccc(CNC(=O)O[C@H]3CCOC3)c2)ccc1-c1cnco1` [merimepodib] it was -0.15%; in that of `O=C(CC12CC3CC(CC(C3)C1)C2)Nc1cccc2nc(NCCNCCO)ccc12`, 0.57%; in that of `N[C@@H](CSS(=O)(=O)O)C(=O)O` [S-sulfo-L-cysteine], -0.09%. `CN1CCN(C(=O)O[C@H]2c3nccnc3C(=O)N2c2ccc(Cl)cn2)CC1`: the “inhibition” value was 2.86%. To `Cc1cc2ncc(C(=O)NCC(C)(C)NCC(=O)N3CCC[C@H]3C#N)cn2n1` [anagliptin] belongs -0.23%. In the case of `Cn1cc([S+](C)[O-])c(=O)c2ccc(F)cc21` (stereo not given) [flosequinan], the “inhibition” value is 0.34%. For `O=C(Cn1ccnc1[N+](=O)[O-])NCCO` [etanidazole], the “inhibition” value is 4.88%.

In the case of `C=CC[N+]1([C@H]2C[C@H]3[C@@H]4CC[C@H]5C[C@H](O)[C@@H](N6CCOCC6)C[C@]5(C)[C@H]4CC[C@]3(C)[C@H]2OC(C)=O)CCCC1`, the “inhibition” value is 2.36%. For `CCC1=C[C@@H]2CN3CCc4c([nH]c5ccccc45)[C@@](C(=O)OC)(C2)[C@@H]13` [catharanthine], the “inhibition” value was 0.47%. In the case of `Cc1c(Cl)c(C)[n+]([O-])c(Cl)c1-c1noc(-c2cc(O)c(O)c([N+](=O)[O-])c2)n1` [opicapone] it was 0.21%. In the case of `CC1(C)C(=O)NC2=C1C(=O)C(=O)c1ccccc12` it was -0.78%; in that of `CC(NCCc1ccc(O)cc1)C(O)c1ccc(O)cc1` (stereo not given) [ritodrine], 1.29%. For the compound `N=C(N)SCCc1ccc(OCc2ccc([N+](=O)[O-])cc2)cc1`, the “inhibition” value is -0.47%. In the case of `COc1ccc2c(c1)C(=O)N(CCc1ccc(S(=O)(=O)NC(=O)NC3CCCCC3)cc1)C(=O)C2(C)C` [gliquidone] it was 2.68%; in that of `CSc1ccccc1OCC(O)CNC(C)C` (stereo not given) [tiprenolol], -1.94%. As for `C[C@H]1[C@H](C)CC[C@]2(C(=O)O)CC[C@]3(C)C(=CC[C@@H]4[C@@]5(C)C[C@@H](O)[C@H](O)[C@@](C)(CO)[C@@H]5CC[C@]43C)[C@H]12` [asiatic-acid], the “inhibition” value was -0.32%.

Turning to `C=C[C@@]1(C)CC(=O)[C@]2(O)[C@@]3(C)[C@@H](O)CCC(C)(C)[C@@H]3[C@H](OC(=O)CCN(C)C)[C@H](OC(C)=O)[C@@]2(C)O1` [colforsin-daproate], the “inhibition” value was -3.35%. To `Cc1cc(NC(=O)NCCN2CCC(O)(Cc3ccccc3)CC2)c2ccccc2n1` [palosuran] belongs 0.95%.

The values above are taken from the supplement of paper PMC13380429.
